18 compounds from PubChem BioAssay can be followed below.

The source made the active and inactive calls. Unless noted, no rule for the calls is given here.

The subject of test [1] is XIP peptide (Xip251-270) binding. Nature of the test: small-molecule binders of XIP peptide, primary screen, biochemical, small-molecule microarray, fluorescence 635/667 nm, 0.1 µg/mL protein (AID 1182). To be noted: fluorescent protein binding, 635 nm, higher = more signal, called active from +8 up or from −8 down.
For test [2], the system named is XIP peptide (Xip251-270). The experiment in a line: small-molecule binders of XIP peptide, primary screen, biochemical, small-molecule microarray, fluorescence 635/667 nm, 0.5 µg/mL protein (AID 1183). To be noted: small-molecule microarray binding, fluorescence 635 nm; higher = more signal.
Test [3] can be described thus: Plasmodium falciparum growth inhibition, primary screen, strain 3D7, DAPI fluorescence, 100 nL (AID 1184).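 Also: parasites grown inside human red blood cells in medium with human serum.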 Particulars: P. falciparum 3D7 growth, 3 d, higher = more signal.
For test [4], the target named is Homeobox protein Hox-A13 (Mus musculus) (UniProt Q62424). The experiment in a line: inhibitors of HoxA13-DNA binding, primary screen, biochemical, fluorescence polarization, labeled oligonucleotide (AID 1185). To be noted: 15 min, higher = more signal, called active from +8 up or from −8 down. For orientation: Fluorescence polarisation rises when a labelled molecule tumbles more slowly, as on binding a larger partner.
Homeobox protein Hox-A13 (Mus musculus), sequence (Q62424 whole entry, looked up): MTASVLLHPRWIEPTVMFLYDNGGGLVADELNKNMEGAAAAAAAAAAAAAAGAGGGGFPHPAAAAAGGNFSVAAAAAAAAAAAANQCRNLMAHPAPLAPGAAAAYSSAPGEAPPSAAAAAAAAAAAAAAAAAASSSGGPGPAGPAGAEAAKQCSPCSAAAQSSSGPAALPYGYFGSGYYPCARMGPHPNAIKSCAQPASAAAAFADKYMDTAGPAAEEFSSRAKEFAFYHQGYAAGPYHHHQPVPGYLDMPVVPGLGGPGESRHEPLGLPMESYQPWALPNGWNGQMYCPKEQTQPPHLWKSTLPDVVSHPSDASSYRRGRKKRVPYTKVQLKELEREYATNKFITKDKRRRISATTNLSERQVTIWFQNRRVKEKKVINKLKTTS

A short description of test [5]: inhibitors of hydroxyurea-induced Chk1 phosphorylation, primary screen, imaging, HeLa, phospho-Chk1 antibody, percent positive cells (AID 1186). To be noted: hydroxyurea-induced phospho-Chk1 immunofluorescence imaging, higher = more signal.
Test [6] in a line: inhibitors of hydroxyurea-induced Chk1 phosphorylation, primary screen, imaging, HeLa, phospho-Chk1 nuclear intensity (AID 1187). Particulars: hydroxyurea-induced phospho-Chk1 immunofluorescence imaging, higher = more signal.

With `CC(C)NC(=O)[C@@]1(C)c2ccccc2C(=O)N(Cc2cc(F)cc(C(F)(F)F)c2)[C@H]1c1ccc(CO)cc1`, the values for the composite z-score in test [1] and in test [2] were 1.06 (inactive) and 0.863, respectively. The z-score in test [3] is 0.281; in test [4], -3.73 (inactive); in test [5], 0.0123 (inactive); in test [6] it was -0.37 (inactive).

Turning to `CN(C)c1ccc(C(O)C2C=CC3C(=O)N(c4ccccc4)C(=O)C3N2Nc2ccccc2F)cc1` (stereo not drawn), the composite z-score in test [1] is 0.324 (inactive); in test [2] it was 0.265. The z-score in test [3] is -0.0341; in test [4] it was -5.07 (inactive); in test [5], -0.0191 (inactive); in test [6], -0.817 (inactive).

Consider `CCc1cccc(NC(=O)O[C@H]2[C@H](OC(=O)Nc3ccc4c(c3)OCO4)[C@@H](OC(=O)Nc3ccc4c(c3)OCO4)[C@@H](OC)O[C@@H]2CO)c1`, for which the values for the composite z-score in test [1] and in test [2] were 0.0979 (inactive) and -0.0177, respectively. Further, the z-score in test [3] was -2.23; in test [4] it was -6.22 (inactive); in test [5] it was -0.313 (inactive); in test [6], 0.165 (inactive).

As for `CCCCC(=C=CC[C@H](O)c1ccccc1OCCO)C[C@H](O)COCc1ccccc1`, the composite z-score in test [1] was 1.03 (inactive); in test [2] it was -0.765. Further, the z-score in test [3] was -1.21; in test [4] it was -4.61 (inactive); in test [5] it was -0.15 (inactive); in test [6], 0.18 (inactive).

For `CC(C)=C1C(=O)C(c2ccccc2)=C2CN3C(=O)N(CCc4ccccc4)C(=O)[C@]3(Cc3ccc(F)cc3)[C@H]21`, the composite z-score is -0.391 (inactive) in test [1] and -0.27 in test [2]. Moreover, the z-score in test [3] was -0.418; in test [4], -2.1 (inactive); in test [5], 0.0852 (inactive); in test [6], 0.314 (inactive).

Regarding `CCCCCN1CC=CC23O[C@@H]4C=CCOC(=O)[C@@H]4[C@H]2C(=O)N(CCCCCCO)[C@@H]3C1=O` (stereo partly drawn), the results for the composite z-score in test [1] and in test [2] were 0.282 (inactive) and -0.325, respectively. The z-score is -0.658 in test [3], -4.08 (inactive) in test [4], -0.0533 (inactive) in test [5] and 0.0434 (inactive) in test [6].

Turning to `N#Cc1ccc(NN2C(C(O)c3cccc4ccccc34)C=CC3C(=O)N(c4ccccc4)C(=O)C32)cc1` (stereo not drawn), the values for the composite z-score in test [1] and in test [2] were 0.366 (inactive) and 0.684, respectively. In addition, the z-score in test [3] was -0.0446; in test [4], 1.05 (inactive); in test [5], -0.145 (inactive); in test [6], 0.137 (inactive).

For the compound `CCOc1ccc(N2C(=O)/C(=C/C=C/c3ccccc3OC)S(=O)(=O)C2c2cccc([N+](=O)[O-])c2)cc1` (stereo not drawn), the composite z-score in test [1] was -0.735 (inactive); in test [2] it was -0.299. The z-score in test [3] was 0.418; in test [4], 1.37 (inactive); in test [5] it was -0.322 (inactive); in test [6], -0.16 (inactive).

Regarding `COCC1=C2[C@@H](CCc3ccccc3)OB(O)C[C@@H]2n2c(=O)n(-c3ccccc3)c(=O)n2C1`, the composite z-score in test [1] was -0.0712 (inactive); in test [2], 0.835. Also, the z-score in test [3] was 1.25; in test [4] it was -4.79 (inactive); in test [5] it was 0.0264 (inactive); in test [6], -0.295 (inactive).

For the compound `COCCOC(=O)N1C(=O)[C@@]2(c3cc(C#Cc4ccc(OC)cc4)ccc31)[C@H](C(=O)N1CCN(c3ncccn3)CC1)[C@H]1C(=O)O[C@H](c3ccccc3)[C@H](c3ccccc3)N1[C@@H]2c1ccc(OCCO)cc1`, the composite z-score was 0.115 (inactive) in test [1] and 0.43 in test [2]. In addition, the z-score was -1.49 in test [3], 1.38 (inactive) in test [4], -0.102 (inactive) in test [5] and -0.0346 (inactive) in test [6].

On to `CC(C)(C)OC(=O)CC[C@]1(C(N)=O)COC(c2ccc(OCCCO)cc2)=N1`, for which the composite z-score is 2.48 (inactive) in test [1] and 0.223 in test [2]. The z-score in test [3] is 0.0099; in test [4], -1.89 (inactive); in test [5], 0.764 (inactive); in test [6], 0.572 (inactive).

With `CN(C)CCCNC(=O)[C@@H]1c2ccccc2C(=O)N(Cc2cc(F)cc(C(F)(F)F)c2)[C@H]1c1ccc(CO)cc1`, the composite z-score is 0.782 (inactive) in test [1] and -0.0306 in test [2]. Further, the z-score in test [3] was -0.1; in test [4], -3.29 (inactive); in test [5] it was 0.241 (inactive); in test [6] it was -0.0884 (inactive).

Regarding `COC(=O)[C@@]1(Cc2ccc(F)cc2)[C@@H]2C(=CC(=O)[C@H]2CC(=O)C(=O)N(C)C)CN1C(=O)c1ccccc1`, the figures for the composite z-score in test [1] and in test [2] were 0.0142 (inactive) and 0.472, respectively. The z-score in test [3] was -1.35; in test [4], -2.5 (inactive); in test [5], -0.0509 (inactive); in test [6] it was -0.914 (inactive).

With `CCOC(=O)C[C@H]1[C@H](OC(=O)c2ccc(C(=O)c3ccccc3)cc2)[C@@H](NC(=O)c2ccc(-c3ccccc3)cc2)c2cc(OCCCO)ccc2N1C(=O)c1ccc2ccccc2n1`, the figures for the composite z-score in test [1] and in test [2] were 1.25 (inactive) and 0.388, respectively. The z-score in test [3] is -1.04; in test [4] it was -0.834 (inactive); in test [5] it was -0.916 (inactive); in test [6] it was -0.596 (inactive).

On to `CCCC=C(CCC)[C@@H](NC(=O)c1ccc(-c2ccccc2)cc1)c1ccc(C(=O)OC)cc1`, for which the values for the composite z-score in test [1] and in test [2] were -0.144 (inactive) and 0.0922, respectively. Moreover, the z-score in test [3] was 0.208; in test [4], -0.539 (inactive); in test [5], 0.125 (inactive); in test [6], -0.115 (inactive).

Regarding `COCCCNC(=O)[C@@]1(C)c2ccccc2C(=O)N(Cc2ccc(OC(F)(F)F)cc2)[C@H]1c1ccc(CO)cc1`, the composite z-score is 0.111 (inactive) in test [1] and 0.187 in test [2]. Moreover, the z-score in test [3] was -0.313; in test [4], -2.89 (inactive); in test [5], -0.143 (inactive); in test [6], -0.339 (inactive).

As to `CN1C(=O)C2C=CC(C(O)C(c3ccccc3)c3ccccc3)N(NC(=O)OC(C)(C)C)C2C1=O` (stereo not drawn), the composite z-score in test [1] is 3.1 (inactive); in test [2], 0.752. In addition, the z-score in test [3] is 0.617; in test [4], -4.08 (inactive); in test [5], 0.242 (inactive); in test [6] it was -0.158 (inactive).

As to `COCCCNC(=O)[C@@]1(Sc2ccc(C)cc2)CC(=O)N(Cc2ccccc2)[C@@H]1c1ccc(CO)cc1I`, the composite z-score is -0.453 (inactive) in test [1] and 0.423 in test [2]. Moreover, the z-score in test [3] was -0.0893; in test [4] it was -2.08 (inactive); in test [5], 0.442 (inactive); in test [6] it was 1.03 (inactive).
